Pf Dd2 inh: blocks in vitro growth of P. falciparum Dd2; P. falciparum Dd2 growth, SYBR Green, 72 h; Potency, µM (highest dose often 28.9 µM), for the others: at the top dose activity, negative = inhibition, actives largely listed as inhibitors; 120,000 compounds, 4.3% hits; AID 1347417; active = well fitted inhibition curve with a large enough effect;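 note: plate controls were DMSO vehicle for no effect and reference drug for full effect; nearly all actives have a fitted effect of over 65% in size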
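Readout: SYBR Green fluorescence, 485 nm excitation, 535 nm emission, after ~16 h lysis at 37C. Before that, Dd2-infected red cells (2.5% hematocrit) grew 72 h with compound, 29 uM top final concentration.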
* marks the source's active call; other numbers are inactive results; i = inactive; ! = not confirmed by another sample; [ ] = another dose, or the depositor's remark. The entries come from a sample that favours hits as a whole. Potency is the fitted concentration of half-maximal effect.

SMILES	Pf Dd2 inh
Fc1ccc2c(c1)nc1n2[C@@H](CNC2CCOCC2)COC1	-19.2%[44.1 µM]
COc1ccc(Nc2ncc(-c3ccccc3OC)c3c2OCC3)cc1	i
Cc1ccc(N2C(=O)CSC23C(=O)N(CC(=O)Nc2ccccc2F)c2ccccc23)cc1C (stereo not given)	11.2µM*
CN1C[C@@H](NC(=O)c2ccc(F)cc2)C[C@H]1c1nc(-c2ccncc2)no1	i
CC(C)(C)CC(=O)Nc1nc2c(s1)C[C@@H]1[C@](C)(CO)[C@H](O)CC[C@@]1(C)[C@@H]2CC(=O)NCc1ccco1	i
CC(=O)N1CCC(n2c(C)cnc2-c2ccccc2)CC1	7.7%
CCOC(=O)C1CCCN(S(=O)(=O)c2cc(Br)cc3c2N(C(=O)CC)CC3)C1 (stereo not given)	3.55µM*
Cn1nc(C2CCN(C(=O)c3ccccc3Cl)CC2)[nH]c1=O	3.3%[44.1 µM]
O=C(CC1CCCCC1)N1CCN(C2CCN(CCc3ccccc3)C2=O)CC1 (stereo not given)	i
Cc1ccc(-n2nc3c(N4CCCC(C(=O)NCc5ccc(Cl)cc5)C4)nnc(C)c3c2C)cc1 (stereo not given)	-14.3%
COc1ccc(CCNC(=O)c2ccc3c(Cl)c4c(nc3c2)CCCC4)cc1OC	11.2µM*
COc1ccc(CC(=O)N2CCc3cc(OC)c(OC)cc3C2COc2ccc(OC)cc2)cc1 (stereo not given)	7.94µM*
COC(=O)[C@@H]1Cc2ncn(C(C)C)c2CN1C(=O)c1ccc(C(F)(F)F)cc1	-19.3%[44.1 µM]
CCCCN(C)C(=O)c1ccc2c(c1)N(Cc1cccc(F)c1)C(=O)c1ccccc1S2	i
CNC(=O)c1cc(S(=O)(=O)N[C@@H]2COCC[C@H]2O)ccc1OC	-23.3%
CC(C)(C)c1ccc(C(=O)N2CCCC(c3nc4c(nnn4Cc4cccc(F)c4)c(=O)[nH]3)C2)cc1 (stereo not given)	1.58µM*
O=C(CN1C(=O)CNC1=O)N1CCN(Cc2ccccc2)CC(O)C1 (stereo not given)	-2.4%
CC(C)n1c(C2CCN(C(=O)Cc3c[nH]c4ccccc34)CC2)nn(C)c1=O	-19.2%
Cc1ncoc1C(=O)N1CCOc2ccc(CCC(N)=O)cc2C1	-6.3%
Cc1ccc(NC(=O)CCn2nc(C)c3c(C)n(-c4ccccc4)nc3c2=O)cc1Cl	-12.1%
CCc1nc2nccc(-c3ccc(OC)c(OC)c3)n2n1	-20.8%
CCCc1nc(C(=O)N(C)CCSc2ccc(C)cc2)cs1	-28.4%
O=C1CC2(CCN(c3cncc(C(=O)N4CCCCC4)n3)C2)C(=O)N1 (stereo not given)	6.5%
CCN1C(=O)C2CC3(CCN(C(=O)c4nccc5ccccc45)CC3)CN2C1=O (stereo not given)	-22.7%
CSc1ccc(Cn2nnc(C(=O)Nc3ccc(C)cc3Cl)c2N)cc1	1.9%
SMILES	Pf Dd2 inh
COc1ccc(CN2CCC(N3CCOCC3=O)CC2)cc1	12.8%
COc1cccc(C(=O)N2CCC(c3n[nH]c(=O)n3-c3ccccc3)CC2)c1	i
O=C(NCc1nnc2cc(-c3nc(C4CC4)no3)ccn12)C1CC1	-24.2%
CSCC(=O)N1C[C@@H](NC(=O)Nc2cccc(SC)c2)C[C@H]1C(=O)N[C@H](Cc1c[nH]c2ccccc12)C(N)=O	-13.7%
O=C1Nc2ccccc2C12CN([S+](=O)([O-])c1ccccc1)C2	-8.7%
O=C(Cc1ccc(F)cc1)NCc1nnc2cc(-c3nc(C4CC4)no3)ccn12	4.47µM*
O=C1NC(=NC2CCCC2)C2(CCN(Cc3ccccc3)C2)N1c1cc(F)cc(F)c1 (stereo not given)	1.41µM*
CNC(=O)[C@H]1C[C@H](Oc2ccccc2)CN1C(=O)Nc1ccc(OC)cc1	10.9%
CCCS(=O)(=O)N1CCCC(c2nc(C(C)C)no2)CCNC(=O)CC1 (stereo not given)	16.5%
Cc1oc(C(O)c2ccccc2F)nc1C(=O)Nc1ccc2c(c1)NC(=O)CO2 (stereo not given)	i
CN(C)C[C@@H]1CN(Cc2cccnc2)C[C@H]1NC(=O)COc1ccccc1	-8.9%
COCCn1nc2n(c1=O)CCN(C(=O)c1ccc(OC)nc1OC)CC2	54.3%
CCc1ccc2c(c1)c(=O)c(S(=O)(=O)c1ccc(F)cc1)cn2CC(=O)Nc1ccccc1OC	-29.4%
CCOC(=O)c1cnc2ccc(OC)cc2c1NCCc1ccccc1	3.98µM*
CN(C(=O)Cc1cccc(Cl)c1)C1CCCc2ccccc21 (stereo not given)	14.1µM*
Cc1nc(CC2CCN(c3nccc(-c4cccnc4)n3)CC2)no1	-11.5%
COc1ccc(C)cc1NC(=O)Cn1c(-c2ccc(F)cc2)nc(C)c(CCO)c1=O	i
CCOC(=O)C1CCCN(S(=O)(=O)c2cc(Br)cc3c2N(C(C)=O)CC3)C1 (stereo not given)	21.0%
COc1cc(O)ccc1-c1nc2cc(C)ccn2c1Nc1ccccc1C	7.94µM*
CC(C)c1nc(NC(=O)Cn2nc3c(cc2=O)CCCC3)n[nH]1	10.2%
CN1CCC(NC[C@H]2COCc3nc4cccnc4n32)CC1	-12.5%[44.1 µM]
CSc1ccc(-c2ccc3c(c2)C(=O)N2CCN(C(=O)C4CCCCC4)C[C@@H]2C(=O)N3)cc1	8.91µM*
CN1C(=O)C2(SCC(=O)N2c2ccc(Cl)cc2)c2ccccc21 (stereo not given)	i
COc1ccc(Nc2ncc(C(=O)N3CCN(c4ccc(OC)cc4)CC3)c3ccccc23)cc1	i
O=C1CCN(S(=O)(=O)c2ccccc2)CCCN(C(=O)CN2CCCC2=O)CCN1	1.4%
SMILES	Pf Dd2 inh
Cc1nc2c(C(=O)NCCc3ccccc3)c[nH]n2c(=O)c1Cc1ccc(F)cc1Cl	17.6%
Cc1nnnn1CC(=O)Nc1nn(Cc2ccccc2)c2cccc(OC(C)C)c12	i
CCOc1cc(-c2nnc(SCC(=O)NCc3ccccc3)nc2-c2ccc(OC)c(OCC)c2)ccc1OC	8.91µM*
CCc1cccc(NC(=O)c2ccc3c(c2)N(C)C2CCCCCN2C3=O)c1 (stereo not given)	-27.4%
CC(C)C1=NOC(C(=O)N2CCn3nc(C(=O)NCc4ccccn4)cc3C2)C1 (stereo not given)	1.9%
COC[C@@H]1CN(C(=O)Cc2c(C)noc2C)C[C@H]1c1ccccn1	17.3%
COc1ccc(OC)c(NCc2cccn2-c2nnc(N3CCC(C)CC3)s2)c1	-11.4%
Cc1ccn2c(Nc3ccc(C(C)C)cc3)c(-c3cccs3)nc2c1	11.2µM*
CCn1c(C2CCCN(C(=O)Nc3cccc(C)c3)C2)nn(C)c1=O (stereo not given)	-4.3%
CCOc1ccc(NC(=O)Cn2nc3c(cc2=O)CN(C(C)=O)CC3)cc1	-4.0%
COCc1nc2ccccc2n1CCOc1cccc(C)c1	22.2%
Cc1ccc(Cn2cc(-c3ccncc3)cc2C(=O)N(C)Cc2ccccc2)cc1	-16.0%
O=C(c1ccncc1)N1CCn2c(nnc2-c2cncc(Br)c2)C1	i
COc1ccc(OC)c(CN2CCC3(CC2)OC(=O)N(Cc2ccccc2C#N)C3(C)c2ccccc2)c1 (stereo not given)	-25.3%
CN(C)CCN1CCCN(C(=O)CCc2ccccc2)c2ccccc21	7.08µM*
CC1=C[C@@H](CNC(=O)c2cnccn2)[C@H](C(C)C)C[C@H]1Cc1nc2ccccc2n1C	8.91µM*
COc1ccc(NC(=O)Nc2ccc(C)n(CC(=O)N3CCCC(C)C3)c2=O)cc1 (stereo not given)	-26.4%
O=C(NCc1ccccc1)c1ccc(CS(=O)(=O)c2c(Cl)cccc2Cl)o1	i
CN1CCN(CCC(=O)Nc2ccc(Cl)cc2)CC1	i
C[C@]1(O)CCN(C(=O)CCc2c[nH]c3ccccc23)C[C@@H]1O	3.6%

Source: PubChem
